Screening results deposited in PubChem by several laboratories.
ABHD5 PLIN5 PPI: blocks binding of human ABHD5 to perilipin-5 | Q00G26+Q8WTS1 | Split G. princeps luciferase complementation, luminescence, 4 h | inhibition, % at 4 µM | hit rate 0.78% among 360,000;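 active means inhibition above the mean inhibition across every tested compound plus 3 SD, cut at about 22% in these data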;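 further: 0% = DMSO only wells and the 100% control is not disclosed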
KKLEB cytotox: CF airway cell cytotoxicity counter-screen; KKLEB CF airway cells viability, ATPlite luminescence, overnight; hits give low values; cells stimulated with P. aeruginosa culture filtrate; activity change (cytotoxicity), % at 5 µM; hit rate 0.36% among 360,000; AID 602141;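 active means corrected activity change at or below -50% at 5 µM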
Peg3 prom inh: Peg3 promoter activity inhibition. hit rate 1.7% among 360,000. inhibition, % at 20 µM. HeLa PEG-Prom luciferase reporter, luminescence, overnight. AID 588405;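 active means inhibition of at least 50% at 20 µM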
Mdm2-MdmX inh: disrupts the human Mdm2-MdmX interaction; O15151+Q00987; SaOS-2 split-luciferase Mdm2/MdmX complementation, luminescence; hit rate 3% among 330,000; inhibition, % at 8 µM;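 active means inhibition of at least 50% at 8 µM in the primary screen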
Target sequence (O15151 whole entry, looked up): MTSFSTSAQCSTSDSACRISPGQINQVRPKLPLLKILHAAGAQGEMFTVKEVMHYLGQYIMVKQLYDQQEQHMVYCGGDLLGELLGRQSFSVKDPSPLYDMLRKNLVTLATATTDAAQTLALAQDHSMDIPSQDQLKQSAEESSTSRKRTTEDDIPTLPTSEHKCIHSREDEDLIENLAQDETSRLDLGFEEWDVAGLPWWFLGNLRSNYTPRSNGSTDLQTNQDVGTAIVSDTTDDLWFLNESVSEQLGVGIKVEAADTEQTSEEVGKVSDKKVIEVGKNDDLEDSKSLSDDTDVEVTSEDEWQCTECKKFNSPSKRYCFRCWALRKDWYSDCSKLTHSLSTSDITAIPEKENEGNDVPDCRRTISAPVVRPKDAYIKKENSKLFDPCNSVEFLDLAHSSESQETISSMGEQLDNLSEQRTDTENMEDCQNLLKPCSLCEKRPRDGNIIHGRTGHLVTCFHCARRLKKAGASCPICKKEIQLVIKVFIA
Target sequence (Q00987 whole entry, looked up): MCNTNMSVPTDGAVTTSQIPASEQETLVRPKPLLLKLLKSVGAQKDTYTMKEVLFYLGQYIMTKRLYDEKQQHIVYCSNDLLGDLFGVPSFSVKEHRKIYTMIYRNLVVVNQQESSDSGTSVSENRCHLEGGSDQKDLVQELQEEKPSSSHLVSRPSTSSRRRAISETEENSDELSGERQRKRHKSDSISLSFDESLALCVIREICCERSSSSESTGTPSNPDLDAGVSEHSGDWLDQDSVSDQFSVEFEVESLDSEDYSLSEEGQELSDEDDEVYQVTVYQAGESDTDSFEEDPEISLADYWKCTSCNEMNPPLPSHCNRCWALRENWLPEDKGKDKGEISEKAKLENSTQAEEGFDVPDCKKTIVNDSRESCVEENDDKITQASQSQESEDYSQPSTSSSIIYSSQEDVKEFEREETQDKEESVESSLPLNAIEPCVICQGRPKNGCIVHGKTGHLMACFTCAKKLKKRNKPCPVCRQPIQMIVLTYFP
CF NFkB block: blocks PAF-induced NF-kB reporter in cystic fibrosis cells; hit rate 0.86% among 360,000; KKLEB NF-kB-GFP reporter, GFP fluorescence overnight; inhibition, % at 5 µM;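 active means at least 50% inhibition at 5 µM, scaled per plate between neutral and stimulator controls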;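 further: PAF is a Pseudomonas aeruginosa culture filtrate used as stimulus; plate controls were PAF-stimulated DMSO wells for no effect and unstimulated DMSO wells for full effect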
HIF-2a block: HIF-2a inhibition; 786-0 RCC cells HIF-2a reporter, luciferase luminescence, overnight; inhibition, % at 18.8 µM; hit rate 0.72% among 360,000; AID 624352;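 active means inhibition of the luminescence signal of 40% or more relative to plate controls, in a single-dose primary screen at 18.75 µM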
Mdm2-MdmX conf: human Mdm2/MdmX binding inhibition, confirmed | shares compounds with Mdm2-MdmX inh | luminescent assay | inhibition, % at 8 µM | hit rate 55% among 10,000; in the data active means inhibition above about 40%
Full FLuc ctr: inhibits full-length luciferase, flagging false Mdm2/MdmX hits | SaOS-2 full-length luciferase counterscreen, luminescence | hit rate 77% among 6,200 | inhibition, % at 8 µM | shares compounds with Mdm2-MdmX inh;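 active means mean inhibition at 8 µM reaching about 37%, which flags the compound as non-specific, limit read from the data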;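 further: p53-null SaOS-2 cells with luciferase driven by a doxycycline-inducible promoter; compound on cells about two nights before reading with doxycycline added after day one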
The depositor's hits bear a star; nt = not tested or not shown. Compounds with a hit are over-represented: about 4.6% of the library has one in this group of screens.

SMILES	ABHD5 PLIN5 PPI	KKLEB cytotox	Peg3 prom inh	Mdm2-MdmX inh	CF NFkB block	HIF-2a block	Mdm2-MdmX conf	others
COc1cc2c(cc1OC)CN(C(=O)c1cccc(S(=O)(=O)N3CCc4ccccc43)c1)CC2	-6	-7	21	90*	32	5	59*	Full FLuc ctr=86*
Cc1cc(N/N=C/c2ccc(N(C)C)cc2)nc(NCc2ccccc2)n1	7	-12	-15	40	10	-47	nt
COc1ccc(C(=O)/C=C/C(=O)N(Cc2ccc(F)cc2)C(C(=O)NC2CCCCC2)c2ccncc2)c(O)c1 (configuration not stated)	0	-26	14	17	6	27	nt
CCN(CC)S(=O)(=O)c1ccc(OC)c(NC(=O)c2cc3c(=O)n4ccccc4nc3s2)c1	3	1	20	55*	14	7	7
COc1cccc(-c2cc(N3CCN(C(=O)c4ccoc4)CC3)n3nc(-c4cccc(Cl)c4)cc3n2)c1	-4	8	30	nt	7	-6	nt
Brc1cc2c(cc1CSc1ncccn1)OCO2	1	6	-37	2	2	-76	nt
COc1ccc(CN(C(=O)c2ccc(-c3ccccc3)[nH]2)C(C(=O)NC(C)(C)C)c2ccncc2)cc1 (configuration not stated)	15	-1	15	52*	0	4	38	Full FLuc ctr=83*
COc1cc(NC(=O)c2cccs2)ccc1NC(=O)Cc1ccccc1	-7	6	-51	18	-4	-35	nt
O=C1C2C3C=CC(C3=C(c3ccccc3)c3ccccc3)C2C(=O)N1CCO (configuration not stated)	9	8	28	-7	1	19	nt
CCN1CCN(CCCNC(=O)c2ccc3c(c2)NC(=O)c2ccccc2S3)CC1	-2	7	1	-1	-3	16	nt
COc1ccc(CC(N)c2csc(NC(=O)CCc3ccccc3)n2)cc1 (configuration not stated)	-13	-7	33	nt	-4	-12	nt
CCOC(=O)c1cnc(-n2nc(C)cc2C)nc1NNc1nc(-c2ccccc2)cc(-c2ccccc2)n1	-3	2	41	63*	7	18	72*	Full FLuc ctr=25
C(=N\Nc1nc2ccccc2[nH]1)/c1cccc2cccnc12	-3	-31	-84	65*	13	-190	66*	Full FLuc ctr=45*
O=S(=O)(Cc1ccccc1)c1cnc2ccccc2n1	19	-17	33	59*	9	6	14
COCCn1c(-c2ccc(OC)cc2)cnc1SCC(=O)Nc1cc(C)on1	-2	-2	8	-10	2	11	nt
CC(=O)c1cccc(-c2ccnc3c2CC(C(=O)Nc2cccc(OC(F)(F)F)c2)O3)c1 (configuration not stated)	-11	-18	32	nt	14	14	nt
CCCCCn1nc(C(=O)N(CC)c2c(N)n(CCCC)c(=O)[nH]c2=O)c2ccccc2c1=O	2	-15	0	8	2	8	nt
CSCc1ccc(C(=O)N2CCC(N3CCC(C(=O)NC(C)C)CC3)CC2)o1	-2	-2	-12	6	8	10	nt
Cc1c(Cl)cccc1NC(=S)NNc1ncc(C(F)(F)F)cc1Cl	-13	-25	54*	64*	26	-6	72*	Full FLuc ctr=42*
COc1ccc(C2=Nn3c(nnc3-c3ccccc3Cl)SC2)cc1OC1CCCC1	-8	-9	20	73*	46	29	49*	Full FLuc ctr=54*
CC(Oc1ccccc1)C(=O)Nc1ccc(NC(=O)c2ccccc2)cc1 (configuration not stated)	2	4	3	66*	-19	-10	37	Full FLuc ctr=52*
COc1ccc(NC(=O)COc2cccc3c2CCN(C)C3=O)c(OC)c1	-9	-10	16	18	-8	14	nt
Cn1ccnc1CN1CCCCC1C(=O)Nc1ccc(Oc2cccnc2)cc1 (configuration not stated)	-3	-9	18	51*	9	8	74*	Full FLuc ctr=65*
O=C(COc1ccc2c3c(c(=O)oc2c1)CCC3)NCc1cccnc1	6	-10	1	35	-6	-17	nt
C[C@@H](N)C(=O)NC[C@H]1O[C@@H](n2cnc3c(N)ncnc32)[C@H](O)[C@@H]1O	-2	2	-6	-5	-12	-16	nt
N=c1c2ccccc2nc2n1CCCCCCCCCCC2	6	5	16	59*	8	4	24
